Compound activity (PubChem)
Most compounds without a hit are left out; they make up all but 15% or so of the library.
HCMV inh = inhibitors of human cytomegalovirus. HFF cells, HCMV-luciferase reporter, 72 h; stronger effect = lower value. activity change, negative = inhibition, % at 57.5 µM. 410,000 compounds, 4.5% hits; in the data active = activity change below about -60%; inconclusive = no clear call, values can overlap the other calls; inactive = above about -39%; note: % is set by controls: 0 for no effect and ±100 for the full control effect
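Cell-based, HFFs, 1000 cells/well, 16 h 37C; cpds in DMSO + HCMV-luc, MOI 1 PFU/cell; 72 h 37C; OneGlo luminescence after 5 min RT; norm. to buffer vs Salinomycin 10uM.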
Sm TGR inh = S. mansoni TGR enzyme inhibition | purified TGR, DTNB reduction, TNB absorbance 405 nm | Potency, µM (highest dose often 114 µM), for inactives: at the top dose activity change, negative = inhibition, usual class: inhibitors | 360,000 compounds, 3% hits | AID 485364; note: potency is the fitted concentration of half-maximal effect; % is set by controls: 0 for no effect and ±100 for the full control effect; nearly all actives have a fitted effect of over 60% in size
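Kinetic colorimetric format: TGR-catalysed, NADPH-driven DTNB reduction monitored via TNB absorbance. Enzyme dispensed at 20 nM; compound exposure 15 min at room temperature before reaction start.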
Pf growth 48h = P. falciparum growth inhibition at 48 hours (one generation). P. falciparum luciferase growth in erythrocytes, 48 h. AID 504832. Potency, µM (titrated, usually from 28.7 µM), for the others: at the highest dose activity change, negative = inhibition, most hits filed as inhibitors. 310,000 compounds, 5.9% hits; note: potency is the fitted concentration of half-maximal effect; % is set by controls: 0 for no effect and ±100 for the full control effect
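Erythrocytes infected with P. falciparum carrying an integrated firefly luciferase reporter (2% hematocrit, 0.1% parasitemia final) were exposed to compounds in RPMI 1640 with 0.5% Albumax at 37 C, 5% CO2. Growth inhibition was scored as reduced luminescence.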
Pf growth 96h = inhibits malaria parasite growth, 96 h; Potency, µM (doses to about 28.7 µM), for inactives: top-dose activity change, negative = inhibition, most hits filed as inhibitors; P. falciparum luciferase reporter growth, 96 h; 320,000 compounds, 6.9% hits; note: potency is the fitted concentration of half-maximal effect; % is set by controls: 0 for no effect and ±100 for the full control effect
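Luminescence readout: decreased luciferase signal marks inhibited growth of reporter-expressing P. falciparum in infected red cells (2% hematocrit, 0.05% parasitemia final), exposed to compound two generations (96 h, 37 C, 5% CO2).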
HCV inhibitor = blocks hepatitis C virus. Huh7.5.1 HCVcc-Cre infection, luciferase reporter, 44 h. Potency, µM (titrated, usually from 41.8 µM), inactives show at the top dose activity change, negative = inhibition, most hits filed as inhibitors. 340,000 compounds, 3.4% hits. AID 651820; note: potency is the fitted concentration of half-maximal effect; % is set by controls: 0 for no effect and ±100 for the full control effect
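Infectious HCV cell culture screen: compound-treated cells (1,000/well, pre-plated 4 h) are infected with HCVcc-Cre at roughly 0.5 moi and grown 44 h. Infection is quantified by luciferase signal after 15 min substrate incubation at room temperature.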
SARS PLpro yeast = SARS-CoV PLP inhibition in yeast | S. cerevisiae expressing SARS-CoV PLpro, growth rescue | Potency, µM (series often up to 32.9 µM), for inactives: top-dose activity, positive = growth rescue, actives largely listed as activators | 330,000 compounds, 0.19% hits | AID 485353; calls by dose curve; note: potency is the fitted concentration of half-maximal effect; 0% is about no effect; nearly all actives have a fitted effect of over 55% in size
* hit, by the source's call; i = inactive; ? = inconclusive; / = no result shown; [ ] = dose if it differs, or a comment. Unless noted, calls come from the whole dose curve; as a rule, active = well fitted curve in the direction sought with a large enough effect; inconclusive = small, poorly fitted or top-dose-only effect, or another doubt; inactive = no such curve, though single readings can be large; an effect the other way counts as inactive or inconclusive.

SMILES	HCMV inh	Sm TGR inh	Pf growth 48h	Pf growth 96h	HCV inhibitor	SARS PLpro yeast
O=C(NCCC1=CCCCC1)c1ccc(Cl)c(S(=O)(=O)N2CCOCC2)c1	-66*	2%	5.9µM*	-9%	?	-2%
COc1ccc(-c2cn3cccnc3n2)cc1NC(=O)c1cc(C)cc(C)c1	-3	3%	/	/	/	/
Cc1cccn2c(NCc3ccc4c(c3)OCO4)c(-c3ccc(O)cc3)nc12	-24	-35%	4.1µM*	i	-24%	-1%
Cc1cc(C)c(-n2c(C)cc(/C=C3/NC(=O)NC3=O)c2C)c(C)c1	?	-14%	?	5.9µM*	-12%	-38%
COc1ccc(S(=O)(=O)/N=C2/NC(=O)/C(=C\c3ccco3)S2)cc1	-16	45µM*	34%	27%	24%	-28%
CSc1cccc(NC(C)C(=O)NCc2ccccc2)c1 (stereo not given)	-65*	3%	0%	-21%	-3%	0%
COc1cccc(NC(CNS(=O)(=O)c2ccc(C)cc2)c2ccccc2)c1 (stereo not given)	-22	0%	/	/	/	/
N#CC(c1ccccc1)C1CCN(Cc2ccccc2)CC1 (stereo not given)	-9	89µM*	20%	22%	-7%	14%
COC(=O)c1cc2oc3ccccc3c2n1CC(=O)Nc1ccc(C)cc1C	29	0%	/	/	/	/
Cc1ccc(N(C)C(=O)CCS(=O)(=O)c2ccc3c(c2)oc(=O)n3C)cc1	-19	?	21%	15µM*	0%	-2%
C=CCSc1nc2c(c(C3CC=CCC3)c1C#N)CCC2 (stereo not given)	-11	-15%	?	8.3µM*	-22%	-28%
O=C(/C=C/c1ccco1)NCC1CCCO1 (stereo not given)	11	5µM*	3%	0%	25%	-1%
Cc1ccccc1-n1nnnc1SCC(=O)NC1CC1	19	/	/	/	-12%	-5%
Cc1ccccc1Nc1c(-c2ccc(N3CCOCC3)cc2)nc2ccc(Cl)cn12	71	0%	/	/	/	/
Cc1ccc(S(=O)(=O)N(C)c2c(C)ccc(S(=O)(=O)N3CCN(C=O)CC3)c2C)cc1	-90*	-3%	-29%	47%	-6%	-6%
CSc1ccccc1C(=O)C1CCCN(C(=O)c2ccc(N3CCOCC3)cc2)C1 (stereo not given)	0	-3%	-14%	10µM*	?	1%
O=C(NCC(c1ccco1)S(=O)(=O)c1cccs1)c1ccc(Cl)cc1 (stereo not given)	-14	14µM*	/	/	/	/
CN(C)CCn1c2c(c(SCC(=O)N3CCc4ccccc43)nc1=O)CCCC2	-18	7%	-18%	?	13µM*	-1%
Cc1ccc(C(C(=O)NCC2CCCO2)N(C(=O)c2snc(C(N)=O)c2N)c2ccc(C)c(C)c2)o1 (stereo not given)	?	-15%	?	?	?	-1%
Cc1ccc(-c2cn(CCN)c(=O)cn2)cc1	11	/	/	/	/	/
O=C(NC1CCCCC1)C(c1ccccc1)N(Cc1ccco1)C(=O)c1csnn1 (stereo not given)	28	-36%	-19%	5%	0%	2%
COc1ccc(CC(=O)Nc2cc(S(=O)(=O)N3CCCCC3)ccc2OC(C)C)cc1OC	-11	/	/	/	/	/
O=C(NCC(c1ccc2c(c1)OCO2)N1CCOCC1)C(=O)Nc1ccc(Cl)cc1 (stereo not given)	?	11%	/	/	/	/
COC(=O)c1cccc(NC(=S)NCCC2=CCCCC2)c1	?	12%	20%	12µM*	13µM*	0%
C[C@H](CO)N1C[C@H](C)[C@@H](CN(C)C(=O)c2ccncc2)OCc2cn(nn2)CCCC1=O	22	/	/	/	/	/
O=C(NC1CCN(S(=O)(=O)c2ccccc2)CC1)c1ccc(F)cc1	-14	8%	6%	?	7%	-1%
CCOc1ccc(C(=O)NCc2ccc3c(c2)CCN3C(=O)c2ccc(C)cc2)cc1OCC	-8	-3%	/	/	/	/
